In the library only some 2.9% were active in any assay of this set; here they are far more common.
HSF1 inh – HSF1 inhibition; NIH3T3-HGL HSE-luciferase, MG132-induced, luminescence 8 h; hits give low values; activity change, negative = inhibition, % at 7.5 µM (by protocol); hit rate 0.77% among 300,000;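 active means more than half of replicate wells show activity change below -50%, luminescence cut by over half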;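 further: luciferase reports HSF-1 transcriptional activity via heat shock element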
S1P4 agonist – human S1P4 receptor agonism; hit rate 0.35% among 220,000; S1P4-expressing cell line, agonist reporter assay; activation, % at 4.98 µM; O95977; in the data active means activation above about 11%
Target sequence (O95977 whole entry, looked up): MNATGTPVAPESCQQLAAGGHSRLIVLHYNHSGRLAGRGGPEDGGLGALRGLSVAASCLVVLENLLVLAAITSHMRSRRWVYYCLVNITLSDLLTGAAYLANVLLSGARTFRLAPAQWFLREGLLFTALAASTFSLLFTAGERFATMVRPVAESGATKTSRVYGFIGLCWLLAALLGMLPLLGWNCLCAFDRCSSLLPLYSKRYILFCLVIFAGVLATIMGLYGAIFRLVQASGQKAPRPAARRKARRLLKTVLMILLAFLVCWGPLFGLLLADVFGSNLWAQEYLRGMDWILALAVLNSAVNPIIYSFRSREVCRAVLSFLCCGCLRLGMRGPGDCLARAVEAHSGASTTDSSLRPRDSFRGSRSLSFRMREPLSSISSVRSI
Hsp70 act – switches on Hsp70 transcription; HeLa Hsp70 promoter luciferase reporter, luminescence; scaled: vehicle 0, proteasome-inhibitor control 100%; activation, % at 10 µM; hit rate 0.04% among 200,000;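 active means activation above the mean across all tested compounds plus 3 SD, cutoff set per campaign, cut at about 5.5% in these data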
S1P3 antagonist – blocks the human S1P3 receptor | Q99500 | CHO S1P3 NFAT-BLA reporter, FRET fluorescence, antagonist mode | inhibition, % at 4.98 µM | hit rate 0.27% among 170,000;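 active means inhibition above the plate cutoff, the mean inhibition of test wells on that plate plus 3 SD, cut at about 28% in these data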;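 further: cells challenged with S1P at its EC80 of 0.8 µM; blue over green emission ratio from cleaved BLA substrate after 4 h stimulation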
HSF-1 act – increases HSF-1 driven luciferase reporter signal; NIH3T3-HGL HSF-1 luciferase reporter, MG132, 8 h; 100% = twice DMSO control signal; activation, % at 9 µM; hit rate 1.7% among 300,000; AID 504408;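 active means mean replicate activation of at least 50% with a set share of replicates each reaching 50%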
S1P4 antagonist – human S1P4 receptor antagonism; S1P4-expressing cells, antagonist mode, reporter read-out; inhibition, % at 4.98 µM; hit rate 0.26% among 220,000; in the data active means inhibition above about 29%
A number is an active result; i = inactive; nt = not tested or not shown.

SMILES	HSF1 inh	S1P4 agonist	Hsp70 act	S1P3 antagonist	HSF-1 act	S1P4 antagonist
CC(=O)Nc1ccc(NCC(=O)c2ccccc2)cc1	i	nt	nt	nt	i	nt
Cc1ccc(C(=O)CSc2ccccn2)cc1	i	i	i	i	53	i
O=C(CCC(=O)c1ccc(F)cc1)Nc1cc(Cl)cc(Cl)c1	i	i	i	nt	57.8	i
CC(=O)c1sc(N/N=C\c2ccccc2O)nc1C	i	i	i	i	56	i
S=c1[nH]nc(COc2ccccc2)n1/N=C/C(Cl)=C/c1ccccc1	i	i	i	nt	150.9	i
Cc1ccnc(N2CCC(C(=O)Nc3cccc(C(F)(F)F)c3)CC2)n1	i	i	i	i	i	i
CCOC(=O)C1(CCOc2ccccc2)CCN(Cc2cccc(-n3cccn3)c2)CC1	-60	i	i	i	i	i
Cc1ccccc1Nc1nc(-c2cccnc2)nc2ccccc12	i	i	i	i	i	i
O=C(Nc1ccccc1)C(=O)c1c[nH]c2ccccc12	i	nt	nt	nt	68	nt
Cc1ccc(N(CC(=O)NCc2ccc(F)cc2)C(=O)c2csnn2)c(C)c1	i	i	i	i	i	i
Cc1cccc(-c2ocnc2C(=O)N2CCN(C(=O)c3cccs3)CC2)c1	-87	nt	nt	nt	i	nt
S=c1[nH]nc(-c2ccncc2)n1/N=C/C(Cl)=C\c1ccccc1	i	i	i	i	78.1	i
COc1ccc(S(=O)(=O)Nc2cccc(-c3ccc(N4CCCCCC4)nn3)c2)c(OC)c1	i	nt	nt	nt	i	nt
Nc1c(C(=O)NC2CCCCC2)nsc1C(=O)OCC(=O)NC1CCCCC1	i	i	i	i	i	i
COc1ccc(C(=O)Nn2c(SCC(=O)NC3CCCCC3)nc3ccccc3c2=O)cc1	-64	i	i	nt	i	i
CCC(=O)O[C@]1(C(=O)SCF)[C@H](C)C[C@H]2[C@@H]3C[C@H](F)C4=CC(=O)C=C[C@]4(C)[C@@]3(F)[C@@H](O)C[C@@]21C	-53	nt	nt	nt	i	nt
N#C/C(=C\c1ccncc1)c1nc2ccccc2o1	i	i	nt	i	i	i
O=C(NCc1ccccc1F)C1CCCN1C(=O)Nc1ccc(Cl)cc1 (stereo not given)	i	nt	nt	nt	i	nt
Clc1ccc(OCCN2CCN(c3ncnc4sccc34)CC2)cc1	nt	i	i	64	nt	i
COc1ccc(-c2cc(C(F)(F)F)nc(S(=O)(=O)CCCC(=O)Nc3cccc(O)c3)n2)cc1OC	i	i	i	i	260.4	i
CCCCC(=O)Nc1ccc(Cl)cn1	i	i	i	i	i	i
C=CCn1c(C)cc(C(=O)COC(=O)CNC(=O)c2ccccc2)c1C	-82	i	i	i	i	i
CC(=O)Nc1ccc(S(=O)(=O)Nc2ccc(Cc3ccncc3)cc2)cc1	i	nt	nt	nt	i	nt
COc1ccccc1N1CCN(C(=O)NCc2cccc(C(F)(F)F)c2)CC1	i	nt	nt	nt	i	nt
C[C@@H](C(=O)Nc1ccc2ccccc2c1)[C@H]1C[C@]1(C)[C@H](NC(=O)OCc1ccccc1)c1ccccc1	i	i	i	32	i	i
SMILES	HSF1 inh	S1P4 agonist	Hsp70 act	S1P3 antagonist	HSF-1 act	S1P4 antagonist
CCN=C1S/C(=C\c2ccc(-c3cccc(C(=O)O)c3)o2)C(=O)N1CC	-52	i	i	i	i	i
Cc1c(S(=O)(=O)N2CCN(c3ccc(F)cc3)CC2)c(=O)n(C)c(=O)n1C	i	nt	nt	nt	i	nt
COc1cc2c(cc1OC)C(c1cc(Br)ccc1F)N(C(=O)CCl)CC2 (stereo not given)	-97	nt	nt	nt	i	nt
O=c1cc(Cl)[nH]c(=O)n1Cc1ccccc1	i	nt	nt	nt	i	nt
COc1ccc(CNc2nc3ccccc3s2)cc1OC	i	nt	nt	nt	i	nt
Cc1ccc(SCC(=O)N/N=C/c2ccco2)cc1	i	nt	nt	nt	59	nt
CCOc1ccc(NC(=O)c2ccc3c(SCC(=O)O)c4c(nc3c2)CCCC4)cc1	i	i	i	i	i	i
O=C(Nc1cccc(F)c1)C1CCN(C(=O)N2CCOc3ccccc32)CC1	i	nt	nt	nt	i	nt
O=C(COC(=O)Cc1ccccc1F)Nc1ccc(SC(F)F)cc1	i	i	i	i	i	i
Cc1[nH]c2ccccc2c1CCNC(=O)c1ccc2c(c1[N+](=O)[O-])C(=O)c1ccccc1C2=O	i	i	i	nt	58	i
Cc1ccc2[nH]c3c(c2c1)CCN(C)C3	-71	nt	nt	nt	i	nt
COc1ccccc1NC(=O)CN1CCN(CC(=O)Nc2ccc(F)cc2F)CC1	i	nt	nt	nt	69	nt
COc1ccc(-n2c(C)c(C(C)=O)c(C(C)=O)c2C)cc1	-64	i	i	nt	i	i
O=C(NCCc1ccccc1)Nc1ccc2c(c1)OCO2	i	i	i	i	62	i
CCN(CC)CCCNC(=O)C1CCC(CNS(=O)(=O)c2ccc(Cl)cc2)CC1 (stereo not given)	-67	nt	nt	nt	i	nt
O=C(CN1C(=O)C2CCCCC2C1=O)Nc1nccs1 (stereo not given)	i	i	i	i	i	i
COc1ccc(Cl)cc1NC(=O)CN(C)C(=O)Cn1cnc2c1c(=O)n(C)c(=O)n2C	-74	nt	nt	nt	i	nt
Cn1cc(CNC(=O)C2CCC(=O)N(Cc3ccccc3F)C2)cn1 (stereo not given)	i	nt	nt	nt	i	nt
CCOC(=O)/C(C#N)=C/c1cc(C)n(-c2ccccc2)c1C	-70.1	i	i	nt	i	i
O=c1/c(=C/c2ccco2)sc2n1CN(c1ccccc1)CN=2	i	i	i	nt	i	i
CCCCc1nc2cc(C(=O)N3CCCCC3CCNC(C)=O)ccc2o1 (stereo not given)	i	nt	nt	nt	i	nt
O=C(CO/N=C/c1ccccc1OC(F)F)NC1CCCCC1	i	i	i	i	i	i
O=c1[nH]c(CSc2ccccn2)nc2c1oc1ccccc12	i	i	i	i	108	i
Cc1nc2ccccc2n1/N=C/c1ccc([N+](=O)[O-])o1	i	i	i	nt	77	i
O=C(CCCc1ccccc1)c1ccc2c(c1)OCCO2	-89	i	i	nt	i	i
SMILES	HSF1 inh	S1P4 agonist	Hsp70 act	S1P3 antagonist	HSF-1 act	S1P4 antagonist
Nn1c(SC/C=C/c2ccccc2)nnc1-c1ccncc1	i	i	i	i	i	i
CC1=C(C(=O)OC(C)(C)C)C(c2cccc3ccccc23)NC(=O)N1 (stereo not given)	i	nt	nt	nt	i	nt
CCc1noc(C)c1C(=O)OC(C)C(=O)Nc1ccccc1OC (stereo not given)	i	nt	nt	nt	i	nt
COc1ccccc1NC(=O)CSc1nnc(COc2ccc(Cl)cc2)n1Cc1ccco1	i	i	i	i	93.6	i
COc1ccc(NC(=O)CSc2ccc3c4c(cccc24)C(=O)c2ccccc2-3)cc1	i	i	i	nt	59	i
COCCNC(=O)C(c1ccncc1)N(C(=O)c1sc(C)nc1C)c1cccc(C)c1 (stereo not given)	i	i	i	i	75	i
CCc1cccc2c(C(=O)COC(=O)c3ccc([N+](=O)[O-])s3)c[nH]c12	-69	i	i	i	i	i
C=CCn1c(SCC#N)nc2ccccc2c1=O	i	i	i	i	52.8	i
CCN1C(=O)C(CC(=O)Nc2ccc(OC)cc2)N(Cc2ccco2)C1=S (stereo not given)	i	i	i	i	i	i
COCCN(C(=O)CNC(=O)c1ccco1)C(C(=O)NC1CCCCC1)c1cccs1 (stereo not given)	i	i	i	nt	i	i
COC(=O)C1C(=O)OC(C)(C)C1C(C)C(=O)c1ccc(C)cc1C (stereo not given)	i	i	i	i	i	i

Screening results as filed in PubChem BioAssay.
